From the supplement of paper PMC10849652
About 7,900 targets were measured; listed, in parts, are those with a hit and a random draw of the rest. About 0.6% of all pairs of compound and target were hits. Unmarked numbers belong to inactive results.

What was measured:
Experiment in all cases: log2 fold change, soluble protein after heating vs DMSO (PISA); higher = thermal stabilisation; K562 cells, 10 uM, 30 min; active = over 0.2 and 3.5 SD of the protein, either way, in both replicates (recomputed)
[1] = compound: COC1=CC=C(C=C1)CN2C=CC3=C2C=C(C=C3)C(=O)NO
Procedure, shortened: (§1)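 Values are thermal stability changes relative to control samples and are taken from duplicates. They are stated as log2 fold changes. Before quantification by TMTpro 16plex LC-MS/MS with equalised channel sums, K562 cells at 2×10^6 cells/mL were treated with 10 μM compound for 30 min, heated in aliquots for 3 min across 48°C-58°C, pooled, extracted in PBS with 0.5% NP-40 at 4°C, and centrifuged at 21,000xg for 90 min to give the soluble supernatant.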

filanesib = compound: CON(C)C(=O)N1N=C(c2cc(F)ccc2F)S[C@@]1(CCCN)c1ccccc1 [filanesib]
Procedure, shortened: as §1

zotarolimus = compound: CO[C@H]1C[C@@H]2CC[C@@H](C)[C@@](O)(O2)C(=O)C(=O)N2CCCC[C@H]2C(=O)O[C@H]([C@H](C)C[C@@H]2CC[C@H](n3cnnn3)[C@H](OC)C2)CC(=O)[C@H](C)/C=C(\C)[C@@H](O)[C@@H](OC)C(=O)[C@H](C)C[C@H](C)/C=C/C=C/C=C/1C [zotarolimus]
Procedure, shortened: as §1

idasanutlin = compound: COc1cc(C(=O)O)ccc1NC(=O)[C@@H]1N[C@@H](CC(C)(C)C)[C@](C#N)(c2ccc(Cl)cc2F)[C@H]1c1cccc(Cl)c1F [idasanutlin]
Procedure, shortened: as §1

alisertib = compound: COc1cc(Nc2ncc3c(n2)-c2ccc(Cl)cc2C(c2c(F)cccc2OC)=NC3)ccc1C(=O)O [alisertib]
Procedure, shortened: as §1

[2] = compound: COc1cccc2cc(-c3nc([C@H]4CC[C@H](C(=O)O)CC4)n4ncnc(N)c34)[nH]c12
Procedure, shortened: as §1

[3] = compound: CS(=O)(=O)c1ccc(-c2cnc(N)c(C(=O)Nc3ccccc3)n2)cc1
Procedure, shortened: as §1

crizotinib = compound: C[C@@H](Oc1cc(-c2cnn(C3CCNCC3)c2)cnc1N)c1c(Cl)ccc(F)c1Cl [crizotinib]
Procedure, shortened: as §1

[4] = compound: C[C@@H]1COCCN1C2=NC(=NC(=C2)C3(CC3)S(=O)(=O)C)C4=C5C=CNC5=CC=C4
Procedure, shortened: as §1

[5] = compound: C[C@H](C1=CC=C(C=C1)C(=O)NC2=C3C=CNC3=NC=C2)N
Procedure, shortened: as §1

duvelisib = compound: C[C@H](Nc1ncnc2nc[nH]c12)c1cc2cccc(Cl)c2c(=O)n1-c1ccccc1 [duvelisib]
Procedure, shortened: as §1

tozasertib = compound: Cc1cc(Nc2cc(N3CCN(C)CC3)nc(Sc3ccc(NC(=O)C4CC4)cc3)n2)n[nH]1 [tozasertib]
Procedure, shortened: as §1

[6] = compound: Cc1cc(SCc2sc(-c3ccc(C(F)(F)F)cc3)nc2C)ccc1OCC(=O)O
Procedure, shortened: as §1

doramapimod = compound: Cc1ccc(-n2nc(C(C)(C)C)cc2NC(=O)Nc2ccc(OCCN3CCOCC3)c3ccccc23)cc1 [doramapimod]
Procedure, shortened: as §1

[7] = compound: COc1cc2nc(-c3cc(F)ccc3O)nc(N[C@@H]3CNC[C@H]3C(C)(C)O)c2cc1OC
Procedure, shortened: as §1

gefitinib = compound: COc1cc2ncnc(Nc3ccc(F)c(Cl)c3)c2cc1OCCCN1CCOCC1 [gefitinib]
Procedure, shortened: as §1

lapatinib = compound: CS(=O)(=O)CCNCc1ccc(-c2ccc3ncnc(Nc4ccc(OCc5cccc(F)c5)c(Cl)c4)c3c2)o1 [lapatinib]
Procedure, shortened: as §1

pictilisib = compound: CS(=O)(=O)N1CCN(Cc2cc3nc(-c4cccc5[nH]ncc45)nc(N4CCOCC4)c3s2)CC1 [pictilisib]
Procedure, shortened: as §1

gandotinib = compound: Cc1cc(Nc2cc(CN3CCOCC3)c3nc(C)c(Cc4ccc(Cl)cc4F)n3n2)n[nH]1 [gandotinib]
Procedure, shortened: as §1

ispinesib = compound: Cc1ccc(C(=O)N(CCCN)[C@@H](c2nc3cc(Cl)ccc3c(=O)n2Cc2ccccc2)C(C)C)cc1 [ispinesib]
Procedure, shortened: as §1

Sequence of UniProt O75792 (O75792 whole entry, looked up): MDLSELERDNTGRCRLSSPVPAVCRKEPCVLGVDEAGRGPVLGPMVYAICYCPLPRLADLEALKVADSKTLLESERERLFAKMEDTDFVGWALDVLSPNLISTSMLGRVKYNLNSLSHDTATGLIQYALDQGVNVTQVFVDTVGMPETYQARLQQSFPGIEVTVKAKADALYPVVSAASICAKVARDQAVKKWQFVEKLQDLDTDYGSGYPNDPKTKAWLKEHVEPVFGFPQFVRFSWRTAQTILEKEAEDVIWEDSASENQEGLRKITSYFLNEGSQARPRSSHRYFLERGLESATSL
Sequence of UniProt Q86TU7 (Q86TU7 whole entry, looked up): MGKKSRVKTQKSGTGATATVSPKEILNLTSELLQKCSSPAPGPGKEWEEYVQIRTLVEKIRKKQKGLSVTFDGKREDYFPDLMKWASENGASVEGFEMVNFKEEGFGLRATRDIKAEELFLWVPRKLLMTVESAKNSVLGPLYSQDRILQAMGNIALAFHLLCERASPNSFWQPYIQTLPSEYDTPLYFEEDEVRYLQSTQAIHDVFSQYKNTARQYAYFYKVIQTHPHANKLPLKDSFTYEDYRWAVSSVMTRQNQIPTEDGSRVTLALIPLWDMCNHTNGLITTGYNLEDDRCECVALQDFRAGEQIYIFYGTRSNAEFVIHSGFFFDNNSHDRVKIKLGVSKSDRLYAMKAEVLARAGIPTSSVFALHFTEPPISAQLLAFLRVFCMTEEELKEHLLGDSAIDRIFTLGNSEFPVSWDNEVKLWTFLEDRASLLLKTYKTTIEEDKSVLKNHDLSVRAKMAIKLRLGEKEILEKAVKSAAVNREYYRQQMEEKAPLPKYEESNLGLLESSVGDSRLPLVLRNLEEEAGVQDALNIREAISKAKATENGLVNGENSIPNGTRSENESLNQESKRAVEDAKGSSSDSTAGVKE
Sequence of UniProt Q96D15 (Q96D15 whole entry, looked up): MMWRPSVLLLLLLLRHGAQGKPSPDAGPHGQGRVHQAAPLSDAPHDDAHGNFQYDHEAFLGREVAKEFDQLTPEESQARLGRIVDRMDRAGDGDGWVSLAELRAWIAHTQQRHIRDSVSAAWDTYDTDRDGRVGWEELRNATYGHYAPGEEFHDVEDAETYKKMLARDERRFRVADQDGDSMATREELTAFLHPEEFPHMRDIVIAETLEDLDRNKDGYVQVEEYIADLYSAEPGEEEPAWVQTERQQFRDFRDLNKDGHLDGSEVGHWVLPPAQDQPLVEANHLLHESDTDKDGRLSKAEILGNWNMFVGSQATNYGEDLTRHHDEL
Sequence of UniProt P04049 (P04049 whole entry, looked up): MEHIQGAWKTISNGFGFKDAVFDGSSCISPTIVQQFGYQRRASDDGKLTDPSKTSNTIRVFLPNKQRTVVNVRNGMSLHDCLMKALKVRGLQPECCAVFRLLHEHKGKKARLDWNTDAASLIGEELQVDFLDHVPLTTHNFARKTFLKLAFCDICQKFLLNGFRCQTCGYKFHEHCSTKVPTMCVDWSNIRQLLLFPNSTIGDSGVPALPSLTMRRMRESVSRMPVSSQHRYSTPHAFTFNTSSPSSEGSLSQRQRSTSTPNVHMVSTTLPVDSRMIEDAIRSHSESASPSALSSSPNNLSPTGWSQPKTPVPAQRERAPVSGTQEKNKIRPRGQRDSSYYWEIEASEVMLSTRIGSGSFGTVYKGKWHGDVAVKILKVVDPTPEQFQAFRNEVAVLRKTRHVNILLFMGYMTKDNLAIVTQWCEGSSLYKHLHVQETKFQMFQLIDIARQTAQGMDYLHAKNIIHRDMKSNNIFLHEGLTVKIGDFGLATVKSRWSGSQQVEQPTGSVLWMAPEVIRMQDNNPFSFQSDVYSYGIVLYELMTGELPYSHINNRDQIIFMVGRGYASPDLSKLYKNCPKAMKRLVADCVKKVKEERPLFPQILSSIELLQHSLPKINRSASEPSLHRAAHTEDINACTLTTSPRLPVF
Sequence of UniProt Q8WZA2 (Q8WZA2 whole entry, looked up): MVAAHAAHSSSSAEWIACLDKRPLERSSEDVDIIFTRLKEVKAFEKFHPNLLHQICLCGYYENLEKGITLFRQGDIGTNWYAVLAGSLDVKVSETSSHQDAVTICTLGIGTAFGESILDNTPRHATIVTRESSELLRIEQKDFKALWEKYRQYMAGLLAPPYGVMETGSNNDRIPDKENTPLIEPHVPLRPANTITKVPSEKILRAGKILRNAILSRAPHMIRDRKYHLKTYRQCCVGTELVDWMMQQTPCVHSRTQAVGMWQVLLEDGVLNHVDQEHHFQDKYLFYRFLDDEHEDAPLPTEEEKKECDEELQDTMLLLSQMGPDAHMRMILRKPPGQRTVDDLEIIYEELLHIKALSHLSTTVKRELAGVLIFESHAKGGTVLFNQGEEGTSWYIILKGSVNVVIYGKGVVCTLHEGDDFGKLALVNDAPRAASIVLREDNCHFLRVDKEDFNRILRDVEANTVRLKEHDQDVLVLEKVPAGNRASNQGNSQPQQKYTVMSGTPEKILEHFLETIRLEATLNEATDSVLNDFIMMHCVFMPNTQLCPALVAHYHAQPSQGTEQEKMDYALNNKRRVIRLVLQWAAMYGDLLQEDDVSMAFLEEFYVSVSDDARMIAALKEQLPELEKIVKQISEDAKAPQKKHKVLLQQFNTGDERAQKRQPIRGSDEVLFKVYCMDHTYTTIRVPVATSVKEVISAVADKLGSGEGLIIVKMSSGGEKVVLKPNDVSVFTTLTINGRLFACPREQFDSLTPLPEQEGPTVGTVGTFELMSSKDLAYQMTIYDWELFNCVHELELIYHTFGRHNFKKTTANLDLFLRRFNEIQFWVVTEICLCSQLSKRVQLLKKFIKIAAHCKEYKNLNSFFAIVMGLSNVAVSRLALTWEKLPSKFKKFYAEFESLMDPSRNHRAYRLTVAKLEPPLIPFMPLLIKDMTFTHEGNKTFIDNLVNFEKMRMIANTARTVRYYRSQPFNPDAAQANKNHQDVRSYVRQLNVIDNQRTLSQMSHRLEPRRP
Sequence of UniProt Q7Z6E9 (Q7Z6E9 whole entry, looked up): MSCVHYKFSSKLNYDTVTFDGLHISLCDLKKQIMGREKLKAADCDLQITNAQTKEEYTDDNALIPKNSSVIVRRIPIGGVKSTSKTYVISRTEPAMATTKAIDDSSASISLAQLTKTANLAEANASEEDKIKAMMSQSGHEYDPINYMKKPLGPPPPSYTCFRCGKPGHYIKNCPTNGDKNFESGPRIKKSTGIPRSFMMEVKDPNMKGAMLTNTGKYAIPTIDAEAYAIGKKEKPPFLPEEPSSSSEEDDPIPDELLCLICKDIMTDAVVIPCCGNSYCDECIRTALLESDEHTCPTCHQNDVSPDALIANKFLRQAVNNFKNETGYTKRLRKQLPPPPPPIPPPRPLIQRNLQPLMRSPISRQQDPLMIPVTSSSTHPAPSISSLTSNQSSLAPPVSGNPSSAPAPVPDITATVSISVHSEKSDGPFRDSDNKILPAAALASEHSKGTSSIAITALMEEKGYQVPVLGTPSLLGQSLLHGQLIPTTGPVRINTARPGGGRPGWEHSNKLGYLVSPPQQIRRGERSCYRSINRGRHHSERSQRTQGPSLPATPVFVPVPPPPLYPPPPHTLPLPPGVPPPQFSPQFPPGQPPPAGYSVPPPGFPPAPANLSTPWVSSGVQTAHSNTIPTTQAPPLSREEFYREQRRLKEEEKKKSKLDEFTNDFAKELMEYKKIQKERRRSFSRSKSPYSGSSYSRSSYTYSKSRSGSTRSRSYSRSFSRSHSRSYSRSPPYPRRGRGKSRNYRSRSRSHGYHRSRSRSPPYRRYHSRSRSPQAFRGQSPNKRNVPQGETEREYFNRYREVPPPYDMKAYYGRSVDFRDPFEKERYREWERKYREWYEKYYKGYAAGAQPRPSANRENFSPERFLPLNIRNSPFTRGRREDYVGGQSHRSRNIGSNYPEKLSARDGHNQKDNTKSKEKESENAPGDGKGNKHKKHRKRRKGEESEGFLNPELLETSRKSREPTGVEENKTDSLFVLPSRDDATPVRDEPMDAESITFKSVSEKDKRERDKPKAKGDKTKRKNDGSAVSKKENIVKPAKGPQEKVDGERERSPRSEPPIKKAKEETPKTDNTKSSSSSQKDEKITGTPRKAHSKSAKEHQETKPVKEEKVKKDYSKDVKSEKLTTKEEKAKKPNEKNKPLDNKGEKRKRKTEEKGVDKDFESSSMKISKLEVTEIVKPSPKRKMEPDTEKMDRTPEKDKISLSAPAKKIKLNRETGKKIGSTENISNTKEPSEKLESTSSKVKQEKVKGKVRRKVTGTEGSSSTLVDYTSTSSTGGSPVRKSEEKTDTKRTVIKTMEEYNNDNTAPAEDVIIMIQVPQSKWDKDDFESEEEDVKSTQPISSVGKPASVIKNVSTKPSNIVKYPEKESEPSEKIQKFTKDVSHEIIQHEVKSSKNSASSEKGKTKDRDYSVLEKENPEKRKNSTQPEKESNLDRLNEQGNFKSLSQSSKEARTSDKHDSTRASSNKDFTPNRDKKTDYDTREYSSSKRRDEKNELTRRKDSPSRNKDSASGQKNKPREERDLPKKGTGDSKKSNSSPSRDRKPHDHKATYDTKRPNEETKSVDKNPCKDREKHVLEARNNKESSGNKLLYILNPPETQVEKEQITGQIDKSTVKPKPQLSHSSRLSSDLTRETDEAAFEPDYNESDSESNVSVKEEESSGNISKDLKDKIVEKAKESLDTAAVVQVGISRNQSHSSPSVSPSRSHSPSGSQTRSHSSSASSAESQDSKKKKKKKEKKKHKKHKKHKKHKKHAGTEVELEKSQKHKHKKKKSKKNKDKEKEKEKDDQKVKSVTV

Row | Target | log2 fold change [1] | log2 fold change (filanesib) | log2 fold change (zotarolimus) | log2 fold change (idasanutlin) | log2 fold change (alisertib) | log2 fold change [2] | log2 fold change [3] | log2 fold change (crizotinib) | log2 fold change [4] | log2 fold change [5] | log2 fold change (duvelisib) | log2 fold change (tozasertib) | log2 fold change [6] | log2 fold change (doramapimod) | log2 fold change [7] | log2 fold change (gefitinib) | log2 fold change (lapatinib) | log2 fold change (pictilisib) | log2 fold change (gandotinib) | log2 fold change (ispinesib)
1 | RAPGEF4 (UniProt Q8WZA2) | 0.549 | 0.053 | -0.078 | 0.021 | -0.145 | 0.187 | 0.115 | 0.051 | 0.04 | -0.061 | 0.07 | -0.107 | -0.139 | 0.097 |  |  |  |  |  | 
2 | RPS2 (UniProt P15880) | -0.049 | 0.214 | -0.013 | 0.114 | -0.1 | -0.184 | -0.045 | 0.043 | -0.369 | 0.286 | -0.162 | -0.007 | 0.007 | 0.131 | -0.027 | -0.05 | 0.094 | -0.143 | 0.202 | -0.162
3 | ROCK1 (UniProt Q13464) | 0.037 | -0.028 | 0.003 | -0.005 | 0.067 | -0.005 | 0.016 | -0.017 | 0.042 |  | -0.019 | 0.015 | 0.027 | -0.025 | 0.246 (active) | -0.012 | 0.012 | -0.012 | -0.025 | -0.069
4 | RABGAP1L isoform 3 (UniProt Q5R372) | -0.108 | -0.026 | -0.006 | -0.05 | -0.008 | 0.033 | -0.018 | 0.005 | -0.004 | -0.138 | -0.013 | -0.011 | 0.05 | 0.052 | -0.025 | 0.035 | 0.012 | -0.066 | -0.018 | 0.046
5 | RCN3 (UniProt Q96D15) | -0.065 | 0.054 | -0.068 | -0.122 | 0 | 0.132 | -0.016 | -0.028 | -0.02 | -0.041 | -0.022 | -0.087 | -0.058 | 0.092 | 0.043 | 0 | -0.025 | 0.087 | 0.029 | -0.033
6 | RABGAP1L isoform 5 (UniProt Q5R372) | 0.117 | 0.108 | -0.008 | 0.05 | -0.071 | 0.007 | 0.071 | 0.003 | 0.022 | 0.046 | 0.008 | -0.121 | -0.015 | -0.073 | 0.065 | -0.097 | -0.027 |  |  | 
7 | RBBP6 (UniProt Q7Z6E9) | 0.101 | 0.468 (active) | -0.052 | 0.089 | 0.044 | 0.146 | -0.117 | -0.158 | -0.036 | 0.072 |  | 0.03 |  | 0.012 | -0.099 | -0.02 | 0.101 | 0.016 | -0.066 | 0.168
8 | RCOR3 isoform 3 (UniProt Q9P2K3) | -0.019 | 0.084 | -0.011 | -0.046 | -0.145 | 0.011 | -0.039 | -0.117 |  | -0.061 | 0.105 | 0.091 | 0.104 | -0.047 | 0.14 | 0.013 | 0 | -0.106 | -0.015 | -0.065
9 | SETD3 (UniProt Q86TU7) | -0.254 (active) | -0.132 | 0.009 | -0.086 | -0.022 | 0.048 | 0.007 | 0.051 | 0.076 | -0.012 | 0.005 | -0.037 | 0.012 | -0.026 | 0.052 | 0.017 | -0.013 | 0.03 | 0.021 | 0.059
10 | SCAMP2 (UniProt H3BUB6) | -0.27 | 0.126 | -0.217 | 0.134 | -0.019 | 0.188 | 0.085 | 0.128 | -0.011 | 0.317 | 0.166 | -0.159 | -0.305 | -0.088 | 0.319 | 0.003 | -0.329 |  |  | -0.258
11 | SIK3 (UniProt H0Y4E8) | -0.015 | 0.085 | -0.073 | -0.065 | -0.018 | 0.466 | -0.144 | 0.084 |  | 0.027 | 0.035 | -0.106 | -0.056 | -0.058 | 0.077 | -0.026 | 0.036 | -0.007 | 0.118 | 0.185
12 | RAF1 isoform 2 (UniProt P04049) | 0.035 | 0.085 | -0.024 | -0.102 | 0.139 | -0.067 | 0.023 | -0.305 | -0.135 | -0.092 | 0.068 | 0.093 | 0.035 | 0.133 | -0.246 |  | 0.051 | 0.207 | 0.131 | -0.145
13 | RCOR1 (UniProt Q9UKL0) | -0.039 | 0.002 | -0.044 | 0 | 0.013 | 0.015 | 0.011 | -0.033 | 0.095 | 0.071 | 0.088 | 0.005 | 0.041 | 0.001 | 0.003 | -0.002 | 0.019 | 0.005 | -0.046 | -0.031
14 | RNASEH2A (UniProt O75792) | 0.029 | -0.005 | 0.034 | -0.007 | -0.016 | 0.031 | 0.106 | -0.134 | -0.045 | -0.032 | 0.011 | -0.028 | 0.029 | -0.023 | 0.049 | -0.013 | -0.029 | 0.234 | 0.156 | -0.001
15 | RPS20 isoform 2 (UniProt P60866) | -0.086 | 0.085 | 0.019 | 0.047 | -0.018 | -0.157 | -0.062 | 0.013 | -0.176 | 0.174 | -0.034 | 0.008 | 0.004 | 0.048 | -0.015 | -0.036 | 0.108 | -0.006 | 0.129 | -0.066
